The whole screen tested about 59,000 compounds, of which about 30 (0.05%) were called active. Rule as the data show it: active = max dye-equivalent concentration above about 11 nM; inconclusive = between about 1.1 nM and that limit; inactive = weaker than that. The list comes from a sample in which actives are over-represented; it also holds similar structures and randomly drawn compounds.
assay: qHTS Assay for Spectroscopic Profiling in Rhodamine Spectral Region; conditions: Rhodamine-region fluorescence, 547/598 nm, Tris buffer
Text: NIH Molecular Libraries Screening Centers Network [MLSCN] NIH Chemical Genomics Center [NCGC] […] Occasionally, the artifactual effect may originate from the compound#s own spectral or other biophysical properties which generally tend to track its assay concentration. Pre-screening/profiling the library with respect to the compounds# spectral properties should help one exclude false positives early on. While the most informative fluorescent profiling data set is obtained by performing a full excitation and emission scan of each well by using a monochromator-based plate reader, such an approach is practical only on a very limited scale as scanning each well requires long time. An alternative approach, applied here, is to perform plate reader scans using selected excitation and emission wavelength pairs to generate a multidimensional relational database that correlates compound concentration and the respective relative fluorescence intensity at a given wavelength set. A standard curve of rhodamine present on each plate as six-point concentration series, was used to compute a normalized fluorescence response, termed dye-equivalent concentration, for each compound at each concentration.
NCGC Assay Protocol Summary: Buffer: 100 mM Tris buffer, pH 8.0 Dye standard plate: The wells in columns 1 through 4 of a Kalypsys polypropylene 1536-well compound plate were filled with standard solutions of fluorophore corresponding to the spectral region of interest. Solutions of rhodamine were placed in the following wells: E1, F1: 3 mM, E2, F2: 300 uM, E3, F3: 30 uM, E4, F4: zero (DMSO), G1, H1: 3 uM, G2, H2: […], G3, H3: 300 nM, G4, H4: zero (DMSO). Assay Steps: Six uL of buffer were dispensed to 1536-well Greiner black plates. Compounds and dye standards (23 nL) were transferred via Kalypsys PinTool. The plates were incubated for 15 min at room temperature, and then read on ViewLux (Perkin-Elmer) High-throughput CCD imager using 547 nm and 598 nm excitation and emission filter set. Keywords: NIH Roadmap, MLSCN, MLI, MLSMR, qHTS, NCGC, Rhodamine , Fluorescent Profiling.

Max dye-equivalent concentration, inactive:
O=C(Nc1ccc2c(c1)OCCO2)C1CCCN(c2ncccn2)C1 (configuration not stated)
CCOC(=O)COc1ccc(Cl)cc1C1NC(=O)NC(C)=C1C(C)=O (configuration not stated)
CC1C=CCC2C(=O)N(c3cccc(C(=O)N4CCCCCC4)c3)C(=O)C12 (configuration not stated)
CCOC(=O)C1=C(CNC2CCCCC2)NC(=O)NC1c1cc(C)ccc1C (configuration not stated)
CCOc1ccc(-c2cn(S(=O)(=O)c3cccc4nsnc34)nc2N)cc1
COc1ccc(CC(=O)n2nc(-c3cccnc3)nc2N)cc1
Cc1ccc(/C(=C/CN2CCCC2)c2ccccn2)cc1
C/C(O)=C\c1nc(=O)c2c(C)cc(C)nc2n1-c1ccccc1
COc1ccc(S(=O)(=O)N2CCCC(C(=O)Nc3ccc(NC(=O)c4ccccn4)cc3)C2)cc1 (configuration not stated)
CCc1ccccc1NC(=O)CSc1nnc([C@@H](NC(=O)OC(C)(C)C)C(C)CC)o1 (some centres not stated)
O=c1c(-c2ccc(F)cc2)nc2cnc(N3CCOCC3)nc2n1-c1ccccc1
COc1ccc2c(c1)CCc1c(C(=O)N3CCc4ccccc4C3)noc1-2
S=c1[nH]nc(SCc2ccccc2Cl)c2[nH]cnc12
Cc1cccc(N2CCN(C(=O)C3CCN(S(=O)(=O)c4cnc[nH]4)CC3)CC2)c1C
COCCn1c(=O)c(CCc2ccccc2)nc2cnc(N3CCNCC3)nc21
Cc1cc2nc(-c3ccc(NC(=O)c4cccnc4)cc3)oc2cc1C
CCCCc1nccn1CCn1ccnc1CCCC
CCCn1c(SCC(=O)Nc2cccc(C(=O)OCC)c2)nnc1-c1ccoc1C
CCC(C)(C)n1nnnc1C(c1cccs1)N1CCN(c2nc3ccccc3s2)CC1 (configuration not stated)
Brc1ccc(Nc2c3c(nc4ncnn24)CCC3)cc1
O=C(NCc1ccco1)c1sc2cccc(F)c2c1Cl
OCCCNC(c1ccccc1)c1ccc(O)cc1 (configuration not stated)

Reference: PubChem BioAssay AID594 (National Center for Advancing Translational Sciences (NCATS), 2007)
